Our source for the growth values is PubChem BioAssay (NCI).

Several values for one entry are separate records, joined by “and”; a condition that tells them apart may be missing. Identical values can stand only once. Compounds without any hit were thinned out: in the full panel of roughly 83,000, 20% have a hit.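 48-hour exposure, single concentration, 96-well plates; percent growth endpoint where 0 means no net growth. Active: below 10.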 A number with no mark means an inactive call. Activity calls are given as the source filed them.

The subject of the assay is HCT-15 colon. Kind of assay: NCI-60 one-dose screen, 48 h (100 = growth as untreated, 0 = no growth, -100 = all killed). The following applies: 10 µM unless noted. How it is done: Growth inhibition of the HCT-15 human tumor cell line is measured as a screen for anti-cancer activity. Cells are grown in 96 well plates and exposed to the test compound for 48 hours. Compounds are tested at a single concentration, which is 10^-5 M for most compounds. The reported endpoint is percent growth (GI% or GIPRCNT), where numbers from 0 - 100% represent growth inhibition, and numbers from -100% - 0 represent cell death. For example, a value of 40 represents 60% growth inhibition. A value of 0 means no net growth occurred over the course of the experiment. A value of -40 indicates 40% of cells at the beginning of the experiment died by the end of the experiment. A value of -100 means all cells are dead at the end of the experiment.
NCI-60 Human Tumor Cell Lines Screen was performed using the standard one-dose NCI protocol, which is described in more detail at https://dtp.cancer.gov/discovery_development/nci-60/default.htm.
Compounds with GIPRCNT values below 10 were considered active. Activity score was based on GIPRCNT using the following formula: […]
Score is 0 for GIPRCNT values of 100 or above, 50 for GIPRCNT values of 0, and 100 for GIPRCNT values of -100.
For `NS(=O)(=O)c1ccc(CCn2c(-c3ccc(C(=O)O)cc3)nc(-c3ccccc3)c2-c2ccccc2)cc1`, the growth was 94.5%.

On to `CCOC(=O)C(=O)Nc1ccc2c(ccn2C(=O)c2cccc(F)c2)c1`, for which the growth was 95.8%.

As to `CC[C@]12CC(C(=O)OC)=C3Nc4ccccc4[C@@]34CCN(C14)[C@@H]1c3cc4c(cc3O[C@@H]1[C@H]2O)NC1=C(C(=O)OC)C[C@@]2(CC)C3N(CC[C@@]143)C[C@H]1O[C@H]12` (stereo not given in full), the growth is 3.59% (active).

Regarding `O=S(=O)(Oc1ccc(-c2cn3ccoc3n2)cc1)c1cccc(C(F)(F)F)c1`, the growth is 95.6%.

Take `Cc1ccc2c(n1)C(=O)C(Cl)=C(Nc1cccc(C(F)(F)F)c1)C2=O`: the growth is -61.1% (active).

Take `Cc1ccc(CSC2=C(Cl)CN(c3ccc(Cl)cc3)C2=O)cc1`: the growth was 99.2%.

In the case of `CC[C@]12C=CCN3CC[C@]4(C(=C(C(=O)OC)C1)Nc1cc5c(cc14)[C@@H]1[C@H](O5)[C@@H](O)[C@@]4(CC)CC(C(=O)OC)=C5Nc6cc(O)ccc6[C@@]56CCN1C46)C32` (stereo not given in full), the growth was -44.6% (active).

In the case of `C#C[C@]1(O)CC[C@H]2[C@@H]3CC=C4c5sc(NCc6ccccc6)nc5CC[C@]4(C)[C@H]3CC[C@@]21C`, the growth was 8.8% (active).

As to `Cc1cc(Br)ccc1-n1cc(C#N)c(N)c1C(=O)c1ccc(Br)cc1`, the growth was 97.6%.

With `CC(Nc1c(C#N)cnc2ccc(-c3cncc(-c4n[nH]c(=O)o4)c3)cc12)c1ccccc1` (stereo not given), the growth is 10.4%.

For `COc1ccc(OC)c(CCn2cncc2-c2c[nH]c3ccc(Cl)cc23)c1`, the growth is 32.8%.

In the case of `Cc1csc(/N=C(N)/N=C(\N)c2cccc(C#N)c2)n1`, the growth was 39.3%.

Take `COc1ccc(/C=N/NC(=O)c2c(N)nn(C)c2Nc2ccccc2)cc1Oc1ccccc1`: the growth was 87.7%.

`C#CCN(C)CCCOc1ccc(NC(=O)CCCCCCCCC(=O)NO)cc1Cl`: the growth is 75%.

As for `CC(C)NC(=O)c1cc(-c2ccc(NC(=O)Nc3ccc(F)c(C(F)(F)F)c3)cc2)nc2cccnc12`, the growth was 89.7%.

Take `CCCc1cc2cc(-n3nc(CC)c4c3CC(C)(C)CC4=O)cc(NC3CCC(O)CC3)c2c(=O)[nH]1` (stereo not given): the growth was 17%.

On to `COC(=O)c1cccc(NC2=C(Cl)C(=O)c3nc(C)ccc3C2=O)c1`, for which the growth was 51.6%.

Turning to `CN1CCN(c2ccc(Nc3nc(NCCCNS(=O)(=O)c4ccc(C(F)(F)F)cc4)c4sccc4n3)cc2)CC1`, the growth is -72.7% (active).

Turning to `Cc1cc(NS(=O)(=O)c2ccc(NC(=O)CSc3nc4ccccc4c(=O)n3-c3ccccc3)cc2)no1`, the growth was 106%.

With `Cc1nc(/N=C(N)/N=C(\N)c2cccc(Br)c2)sc1C`, the growth is 25.1%.

Turning to `COc1ccc(C(=NNS(=O)(=O)c2ccc(C)cc2)c2ccccc2)cc1OC`, the growth was 96.6%.

Consider `O=C(CN1CCN(c2cc(=O)[nH]c3ccc(F)cc23)CC1)N(c1ccccc1)c1ccccc1`, for which the growth was 97.7%.

On to `CN(C)c1ccc(/C=N/Nc2nc(N/N=C/c3ccc(N(C)C)cc3)nc(N3CCCCC3)n2)cc1`, for which the growth is 0.121% (active).

Turning to `OCC(Nc1ncnc2ccc(-c3cnc4cnccn34)cc12)c1ccccc1` (stereo not given), the growth was 92.3%.

Regarding `CCOC(=O)c1cccnc1Nc1ccc(NC(=O)Nc2ccc(Cl)c(C(F)(F)F)c2)cc1`, the growth is 14.4%.

In the case of `Clc1ccc(CSc2nnc(-c3ccc(Cl)cc3)n2-c2ccccc2)cc1`, the growth was 93.3%.

As for `CN1CCN(c2ccc(Nc3nc(NCCCNS(=O)(=O)c4ccc(Cl)cc4)c4sccc4n3)cc2)CC1`, the growth was 6.7% (active).

With `COc1cc(-c2nc(-c3ccccc3)[nH]c2-c2ccnc(NCCCNS(=O)(=O)c3ccc(C(F)(F)F)cc3)n2)ccc1Cl`, the growth is 14.3% and 22.5%.

In the case of `CN1CCN(c2ccc(Nc3nc(NCCCNS(=O)(=O)c4cccc(F)c4)c4sccc4n3)cc2)CC1`, the growth is 17.3%.

`COC(=O)c1ccc(NC2=C(Cl)C(=O)C(C)=C(C)C2=O)cc1`: the growth is 40%.

For `CC1=C(C)C(=O)C(Nc2cccc(C(=O)OC(C)(C)C)c2)=C(Cl)C1=O`, the growth is 80.2%.

As to `CCOC(=O)c1c(NC(=O)c2cccc(C(F)(F)F)c2)sc2c1CCC(=O)C2`, the growth was 18.9%.

For `O=C(CSc1nc2ccccc2c(=O)n1-c1ccc(S(=O)(=O)Nc2ccc(Cl)nn2)cc1)Nc1ccc(S(=O)(=O)Nc2ccc(Cl)nn2)cc1`, the growth was 100%.

For the molecule `CCCCCCN1C=C/C(=C\C(=O)n2ccc3ccccc32)c2ccccc21`, the growth was 79.6%.

`Cc1ccc(-c2cc3nc(C(Cl)Cl)nc(-c4ccc(S(=O)(=O)N(C)C)cc4)n3n2)cc1`: the growth is 74.9%.

In the case of `CN1CCC[C@]2(C)[C@H]3CC[C@@H]4[C@@H]5[C@H]6OC[C@@]5(CCC6(C)C)CC[C@@]4(C)[C@]3(C)CC[C@H]2C1(C)C`, the growth is 24.4%.

Regarding `Cc1ccc(-c2csc(N/N=C/c3cccs3)n2)cc1`, the growth was 59.1%.

With `CC(=C(c1ccc(OCCCN(C)C)cc1)c1ccc(OCCCN(C)C)cc1)c1ccc(Cl)cc1`, the growth is 41.6%.

`COc1ccc(-c2cc(-c3ccc(N4CCOCC4)cc3)n3c(n2)nc2ccccc23)cc1OC`: the growth is 83.1%.

Turning to `CCOc1cccc(/C(N)=N/C(N)=N/c2nc3ccccc3s2)c1`, the growth was 49.9%.
